This is part of a sample that, as a whole, favours compounds with a hit. Of some 79,000 tested, about 15% had one in any assay. A number with no mark means an inactive call. Rule as the data show it: active = growth inhibition above about 70%; inactive = the rest.

The first assay is described as follows: NCI Yeast Anticancer Drug Screen. Data for the bub3 strain (AID 167). The note with it: S. cerevisiae bub3 mutant strain, at 50.0 µM, active compounds read high. In short, it runs like this: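 Growth of a checkpoint-deficient yeast mutant is measured after compound exposure. Values represent inhibition relative to vehicle.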
In the case of `OCC(CN1CCCCC1)(CN1CCCCC1)CN1CCCCC1`, the growth inhibition was -5.2%.

On to `Cc1ccccc1NCC#N`, for which the growth inhibition was 10%.

With `O=C1c2ccccc2C(=O)N1CCc1ccccn1`, the growth inhibition was -0.45%.

Regarding `O=C(N/N=C/c1ccc(Cl)cc1)c1cc(-c2ccccc2)nc2ccccc12`, the growth inhibition was 2%.

Turning to `CCN(c1ccc(Br)cc1)c1ccc(Br)cc1`, the growth inhibition is 3.75%.

Turning to `COc1ccc(C(=O)c2ccccc2C(=O)c2ccc(OC)cc2)cc1`, the growth inhibition was -7.7%.

With `COc1ccc(NC(=O)c2cccc([N+](=O)[O-])c2)cc1`, the growth inhibition was 4.1%.

Consider `OCC(O)C(O)C(O)C(O)CN=Cc1ccccc1O` (stereo not given), for which the growth inhibition was -19.6%.

As to `CC1CC(C)SC(C)S1` (stereo not given), the growth inhibition was -2.7%.

For `CC(=O)Oc1ccc2cc(Br)ccc2c1N(C(C)=O)C(C)=O`, the growth inhibition was 24.6%.

`C/C(=N\NC(=O)c1cccnc1)c1cccc(/C(C)=N/NC(=O)c2cccnc2)n1.CC(=O)[O-].CC(=O)[O-].[Zn+2]`: the growth inhibition is -6.1%.

As for `Cc1ccc2nc(N)nc(N)c2c1`, the growth inhibition is -10.6%.

Turning to `CC(=O)Nc1ccc(S(=O)(=O)CO)cc1`, the growth inhibition was -0.3%.

Take `COc1ccc(C(=O)c2ccccc2)c(OC(=O)Nc2ccc(Cl)cc2)c1`: the growth inhibition is 12.6%.

For the molecule `CC1(n2nc(-c3ccccc3)n(-c3ccccc3)c2=O)CSC1`, the growth inhibition was -15.8%.

In the case of `O=C(O)c1ccc(Nc2nc3ccccc3nc2C(=O)O)cc1`, the growth inhibition is -13.2%.

Consider `CCOC(=O)C(C(=O)OCC)(C(=O)C(F)(F)C(F)(F)C(F)(F)C(F)(F)C(=O)C(C(=O)OCC)(C(=O)OCC)c1ccccc1)c1ccccc1`, for which the growth inhibition is 7.75%.

Consider `COC1/C=C\C=C(/C)C(=O)Nc2cc3nc4cccc(Br)c4oc-3c(c2=O)CC(C)CC(OC)C(O)C(C)/C=C(\C)C1OC(N)=O` (stereo not given), for which the growth inhibition is 44.1%.

Regarding `O=C1CC(NC(=O)c2ccccc2)C(=O)O1` (stereo not given), the growth inhibition is 4.3%.

Regarding `Cc1ccc2c(N(C)C)cc(N(C)C)nc2c1C`, the growth inhibition was -1.1%.

Regarding `CC1(C)C2CCC(OC(=O)c3ccc([N+](=O)[O-])cc3)C1C2` (stereo not given), the growth inhibition was 9.95%.

As for `O=CSC(=Nc1ccc(Cl)cc1)NC(=O)COc1ccc(Cl)cc1`, the growth inhibition is 33.3%.

As to `CN(C)c1ccc(N=Nc2ccc(C(C)(C)C)cc2)cc1`, the growth inhibition was -10.6%.

With `O=C(O)c1cccc(-n2cnc3c(=O)[nH]cnc32)c1`, the growth inhibition is 8.6%.

Consider `N#CC1(C#N)C(c2ccccc2)C=CC12OCCCO2` (stereo not given), for which the growth inhibition was -5.3%.

Turning to `CCCC1(C(OC)OC)NC(=O)N(Cc2ccccc2)C1=O` (stereo not given), the growth inhibition was -2.1%.

`Cc1cc2[nH]c(=O)c(=O)[nH]c2cc1C`: the growth inhibition is -0.95%.

With `COc1ccc(I)cc1`, the growth inhibition is -3.5%.

Take `c1ccc(CN2COc3ccc4c5c(ccc4c3C2)OCN(Cc2ccccc2)C5)cc1`: the growth inhibition was 2.05%.

Consider `CCCCCC#CC(=O)OC`, for which the growth inhibition is -2.2%.

Regarding `Nc1nc([O-])c([I+]c2ccccc2)c(=O)[nH]1`, the growth inhibition is 0.15%.

Consider `Cc1[nH]c(-c2ccccc2)c2nc(N(C)C)oc(=O)c12`, for which the growth inhibition is 34.1%.

`CN1CCCC1c1cccnc1.O=C(O)c1ccccc1O.O=C([O-])c1ccccc1[OH2+].O=C([O-])c1ccccc1[OH2+].O=C([O-])c1ccccc1[OH2+].[Mn+2]` (stereo not given): the growth inhibition is -45.8%.

In the case of `Cc1cc2c(c(C(=O)NCCC(=O)N[C@@H](C)C(=O)OCc3ccccc3)c1)Oc1c(cc(C)cc1C(=O)NCCC(=O)N[C@@H](C)C(=O)OCc1ccccc1)S2`, the growth inhibition was -9.8%.

Consider `C=CC(C)(C)/C=C/C=O`, for which the growth inhibition is 24.6%.

`CCCCSc1nc2c(=O)n(C)c(=O)n(C)c2n1C`: the growth inhibition is -12.7%.

For `O=C(O)c1cccc(/C=N/O)c1O`, the growth inhibition was 7.75%.

Consider `N#CC1=C(c2ccccc2)C(=C2Nc3ccccc3N2)C2S/C(=C\c3ccccc3)C(=O)N2C1=N` (stereo not given), for which the growth inhibition was 4.45%.

In the case of `CCc1ccc(/C(C#N)=C/c2ccc(N(C)CCC#N)cc2)cc1`, the growth inhibition is 16.9%.

As for `Nc1ccc2c(c1)C1C(C3C2C2(Cl)C(Cl)=C(Cl)C3(Cl)C2(Cl)Cl)C2(Cl)C(Cl)=C(Cl)C1(Cl)C2(Cl)Cl` (stereo not given), the growth inhibition is 50.1%.

A further assay is described as follows: NCI Yeast Anticancer Drug Screen. Data for the mlh1 rad18 strain (AID 175). The note with it: S. cerevisiae mlh1 rad18 strain growth inhibition; at 50.0 µM; active compounds read high. In short, it runs like this: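 In this whole-cell yeast screen, a strain with altered DNA damage repair is challenged with compound, and its growth is measured against matched vehicle-treated controls.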
`OCC(CN1CCCCC1)(CN1CCCCC1)CN1CCCCC1`: the growth inhibition is -32.4%.

In the case of `Cc1ccccc1NCC#N`, the growth inhibition is -11.6%.

Consider `O=C1c2ccccc2C(=O)N1CCc1ccccn1`, for which the growth inhibition was -22.9%.

As to `O=C(N/N=C/c1ccc(Cl)cc1)c1cc(-c2ccccc2)nc2ccccc12`, the growth inhibition was -5.7%.

With `CCN(c1ccc(Br)cc1)c1ccc(Br)cc1`, the growth inhibition was 7.55%.

Consider `COc1ccc(C(=O)c2ccccc2C(=O)c2ccc(OC)cc2)cc1`, for which the growth inhibition was 6.95%.

On to `COc1ccc(NC(=O)c2cccc([N+](=O)[O-])c2)cc1`, for which the growth inhibition is 5.8%.

Regarding `OCC(O)C(O)C(O)C(O)CN=Cc1ccccc1O` (stereo not given), the growth inhibition is -4.45%.

As for `CC1CC(C)SC(C)S1` (stereo not given), the growth inhibition was -14.8%.

With `CC(=O)Oc1ccc2cc(Br)ccc2c1N(C(C)=O)C(C)=O`, the growth inhibition was -1.85%.

`C/C(=N\NC(=O)c1cccnc1)c1cccc(/C(C)=N/NC(=O)c2cccnc2)n1.CC(=O)[O-].CC(=O)[O-].[Zn+2]`: the growth inhibition was -4%.

`Cc1ccc2nc(N)nc(N)c2c1`: the growth inhibition was -3.8%.

For the molecule `CC(=O)Nc1ccc(S(=O)(=O)CO)cc1`, the growth inhibition is 16.8%.

On to `COc1ccc(C(=O)c2ccccc2)c(OC(=O)Nc2ccc(Cl)cc2)c1`, for which the growth inhibition was 16.6%.

As for `CC1(n2nc(-c3ccccc3)n(-c3ccccc3)c2=O)CSC1`, the growth inhibition is -7.1%.

Consider `O=C(O)c1ccc(Nc2nc3ccccc3nc2C(=O)O)cc1`, for which the growth inhibition is -0.9%.

With `CCOC(=O)C(C(=O)OCC)(C(=O)C(F)(F)C(F)(F)C(F)(F)C(F)(F)C(=O)C(C(=O)OCC)(C(=O)OCC)c1ccccc1)c1ccccc1`, the growth inhibition is 11.1%.

As for `COC1/C=C\C=C(/C)C(=O)Nc2cc3nc4cccc(Br)c4oc-3c(c2=O)CC(C)CC(OC)C(O)C(C)/C=C(\C)C1OC(N)=O` (stereo not given), the growth inhibition is 16.5%.

Regarding `O=C1CC(NC(=O)c2ccccc2)C(=O)O1` (stereo not given), the growth inhibition is -21.4%.

For `Cc1ccc2c(N(C)C)cc(N(C)C)nc2c1C`, the growth inhibition was 15.5%.

As to `CC1(C)C2CCC(OC(=O)c3ccc([N+](=O)[O-])cc3)C1C2` (stereo not given), the growth inhibition was -20.8%.

Consider `O=CSC(=Nc1ccc(Cl)cc1)NC(=O)COc1ccc(Cl)cc1`, for which the growth inhibition is 12.3%.

Consider `CN(C)c1ccc(N=Nc2ccc(C(C)(C)C)cc2)cc1`, for which the growth inhibition was -20.3%.

Consider `O=C(O)c1cccc(-n2cnc3c(=O)[nH]cnc32)c1`, for which the growth inhibition is -14.2%.

Consider `N#CC1(C#N)C(c2ccccc2)C=CC12OCCCO2` (stereo not given), for which the growth inhibition was 23.2%.

For the molecule `CCCC1(C(OC)OC)NC(=O)N(Cc2ccccc2)C1=O` (stereo not given), the growth inhibition was 4.75%.

As for `Cc1cc2[nH]c(=O)c(=O)[nH]c2cc1C`, the growth inhibition is 2.55%.

Consider `COc1ccc(I)cc1`, for which the growth inhibition is 2.35%.

With `c1ccc(CN2COc3ccc4c5c(ccc4c3C2)OCN(Cc2ccccc2)C5)cc1`, the growth inhibition is -17.7%.

Consider `CCCCCC#CC(=O)OC`, for which the growth inhibition was 2.75%.

In the case of `Nc1nc([O-])c([I+]c2ccccc2)c(=O)[nH]1`, the growth inhibition is -6.45%.

Regarding `Cc1[nH]c(-c2ccccc2)c2nc(N(C)C)oc(=O)c12`, the growth inhibition is -5.25%.

With `CN1CCCC1c1cccnc1.O=C(O)c1ccccc1O.O=C([O-])c1ccccc1[OH2+].O=C([O-])c1ccccc1[OH2+].O=C([O-])c1ccccc1[OH2+].[Mn+2]` (stereo not given), the growth inhibition is 7.3%.

For the molecule `Cc1cc2c(c(C(=O)NCCC(=O)N[C@@H](C)C(=O)OCc3ccccc3)c1)Oc1c(cc(C)cc1C(=O)NCCC(=O)N[C@@H](C)C(=O)OCc1ccccc1)S2`, the growth inhibition is 27.1%.

For the molecule `C=CC(C)(C)/C=C/C=O`, the growth inhibition is -32.1%.

`CCCCSc1nc2c(=O)n(C)c(=O)n(C)c2n1C`: the growth inhibition is 6.95%.

With `O=C(O)c1cccc(/C=N/O)c1O`, the growth inhibition was 8.55%.

Consider `N#CC1=C(c2ccccc2)C(=C2Nc3ccccc3N2)C2S/C(=C\c3ccccc3)C(=O)N2C1=N` (stereo not given), for which the growth inhibition was 26.8%.

Turning to `CCc1ccc(/C(C#N)=C/c2ccc(N(C)CCC#N)cc2)cc1`, the growth inhibition is -23.9%.

As for `Nc1ccc2c(c1)C1C(C3C2C2(Cl)C(Cl)=C(Cl)C3(Cl)C2(Cl)Cl)C2(Cl)C(Cl)=C(Cl)C1(Cl)C2(Cl)Cl` (stereo not given), the growth inhibition was 39.5%.

The values are drawn from PubChem BioAssay (NCI).
